Menin MLL FP FL: menin-MLL binding inhibition, fluorescein peptide | Fluorescence polarization, fluorescein-MLL peptide displacement from menin | FP activity change, % at 61.4 µM | 290,000 tested, under 10 active | AID 1766; active means well fitted curve in the direction sought with a large enough effect in the polarisation, not every such curve was filed as active; inconclusive means small, poorly fitted or top-dose-only effect, or effect the other way, or a change in a side signal; inactive means no such curve, though single readings can be large or run the other way; the % refers to the polarisation; further: % of control where 0% means no effect
LDHA inh: LDHA (human) enzyme inhibition; purified LDHA, NADH/diaphorase-resazurin fluorescence; active compounds read low; activity change, % (values are at about 110 or 230 µM); hit rate 0.15% among 480,000; AID 1347041; in the data active means activity change below about -30%; inconclusive means mostly about -25% to -30%;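 further: plate controls were DMSO wells for no effect and wells without enzyme for full effect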
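Human LDH5 (2 nM) was incubated with 0.06 mM NADH and 0.2 mM pyruvate for 5 min at room temperature in Tris pH 7.4. Remaining NADH was coupled through diaphorase/resazurin, and resorufin fluorescence was read at 0 and 20 min.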
IDH1 R132H inh: inhibitors of human mutant IDH1 R132H | IDH1-R132H enzyme, NADPH consumption, diaphorase/resazurin fluorescence | Potency, µM (series often up to 76.6 µM), for the others: at the top dose activity change, negative = inhibition, most hits filed as inhibitors | hit rate 0.093% among 390,000; active means well fitted inhibition curve with a large enough effect; inconclusive means small, poorly fitted or top-dose-only effect; inactive means no such curve, though single readings can be large or run the other way; further: potency means the concentration at half of the fitted maximal effect; on the % scale 0 is the no-effect control and ±100 the full control effect; nearly all actives have a fitted effect of over 65% in size
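IDH1-R132H (0.5 ug/mL dispensed) in pH 7.5 Tris buffer was preincubated 30 min with compound, then given a substrate mix of 0.016 mM NADPH and 2 mM alpha-KG for 80 min at room temperature; remaining NADPH was read by diaphorase/resazurin fluorescence.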
Menin-MLL TR inh: displaces Texas Red mutant MLL peptide from human menin | O00255 | Menin + Texas Red MLL mutant peptide, fluorescence polarization | Potency, µM (doses to about 61.6 µM), without a hit: at the top dose FP activity change, negative = inhibition, actives largely listed as inhibitors | hit rate 0.23% among 270,000 | AID 1768; active means well fitted inhibition curve with a large enough effect in the polarisation, with a control signal flat, not every such curve was filed as active; inconclusive means small, poorly fitted or top-dose-only effect, or effect the other way, or a change in a side signal; inactive means no such curve, though single readings can be large or run the other way; the % refers to the polarisation; further: potency means the concentration at half of the fitted maximal effect; % of control where 0% means no effect
Target sequence (O00255 whole entry, looked up): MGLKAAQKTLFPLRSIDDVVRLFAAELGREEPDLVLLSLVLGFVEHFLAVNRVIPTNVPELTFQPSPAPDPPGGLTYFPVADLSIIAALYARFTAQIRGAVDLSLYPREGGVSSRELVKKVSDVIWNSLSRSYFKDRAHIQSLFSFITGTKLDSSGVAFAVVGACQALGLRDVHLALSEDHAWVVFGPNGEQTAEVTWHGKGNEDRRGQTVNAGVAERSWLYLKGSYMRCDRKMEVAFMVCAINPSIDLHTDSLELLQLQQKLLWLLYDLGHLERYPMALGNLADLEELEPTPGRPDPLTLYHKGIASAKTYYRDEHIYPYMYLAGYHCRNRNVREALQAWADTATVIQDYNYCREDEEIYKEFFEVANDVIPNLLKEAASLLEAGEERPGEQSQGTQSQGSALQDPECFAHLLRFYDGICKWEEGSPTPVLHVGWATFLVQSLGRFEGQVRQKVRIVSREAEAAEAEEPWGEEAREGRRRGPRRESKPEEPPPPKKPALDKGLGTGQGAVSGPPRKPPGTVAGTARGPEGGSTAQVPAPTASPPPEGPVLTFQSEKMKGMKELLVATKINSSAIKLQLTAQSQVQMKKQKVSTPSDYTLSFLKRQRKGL
MLL CXXC-DNA inh: inhibitors of human MLL CXXC domain-DNA interaction; Q03164; MLL-CXXC / FITC-HOXA9 DNA fluorescence polarization; Potency, µM (titrated, usually from 115 µM), inactives show at the highest dose activity change, negative = inhibition, actives largely listed as inhibitors; hit rate 0.037% among 290,000; AID 2662; active means well fitted inhibition curve with a large enough effect in the polarisation, with a control signal flat, not every such curve was filed as active; inconclusive means small, poorly fitted or top-dose-only effect, or effect the other way, or a change in a side signal; inactive means no such curve, though single readings can be large or run the other way; the % refers to the polarisation; further: potency means the concentration at half of the fitted maximal effect
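Steps: dispense CXXC domain solution (7 uM) → pin compounds or unlabeled HOX-A9 DNA control → 5 min ambient → add FLSN-HOX-A9 solution (50 nM) → spin → 30 min ambient → fluorescence polarization. Tris pH 7.5/NaCl/DTT/BSA buffer.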
pAkt inh: inhibitors of Akt phosphorylation | Neuro2A IGF-stimulated pAkt S473 HTRF, 20 min; active compounds read low | activity change, % for hits at 50 µM | hit rate 0.32% among 360,000; in the data active means activity change below about -80%; inconclusive means mostly about -51% to -80%; further: on the % scale 0 is the no-effect control and ±100 the full control effect
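Neuro2A cells in DMEM with 0.5% FBS, overnight at 37 deg C, given compound at single 50 µM final, then IGF (6 nM final) for 20 min at 37 deg C. Lysed; phospho-Akt Ser473 by HTRF after 24 h, 665/615 ratio.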
* marks the source's active call; other numbers are inactive results; i = inactive; ? = inconclusive; nt = no result given; ! = a repeat was not active. The list is not random: actives were taken first. Their share in the collection is about 0.54%.

SMILES	Menin MLL FP FL	LDHA inh	IDH1 R132H inh	Menin-MLL TR inh	MLL CXXC-DNA inh	pAkt inh
Cc1csc(NC(=O)CSc2nnc(NC(=O)COc3ccccc3)s2)n1	3.1	-4.7	0.9%	39.8µM*	8.4%	i
CC(NCC(=O)Nc1ccccc1C(=O)NC1CC1)c1ccc(S(N)(=O)=O)cc1 (configuration not stated)	nt	-32.7*	-0.2%	nt	nt	i
COc1ccc(-c2cc(=O)c3cc(OC(=O)C(C)(C)C)ccc3o2)cc1	nt	-32.3*	nt	nt	nt	nt
O=C(CNc1ccccc1C(=O)O)c1ccccc1	7.6	-6.4	21.3%	nt	-5.2%	i
O=C(COC(=O)c1ccccc1NC(=O)c1ccco1)Nc1ccc2c(c1)OCO2	5.8	-2.3	-2.1%	?	14.4%	-102.4%*
Cc1cc(C(C)(C)C)ccc1OCCN(C)C	1.8	-31.2*	-1.1%	-1.1%	-1.1%	i
COc1ccc(C2C(C#N)=C(N)N(c3sc4c(c3C#N)CCCC4)C3=C2C(=O)CC(C)(C)C3)cc1 (configuration not stated)	?	-6.2	-10.5%	8.3%	17.1%	i
COC(=O)c1[nH]c(C)c(/C(O)=C2\C(=O)C(=O)N(CCN3CCOCC3)C2c2cccs2)c1C (configuration not stated)	-0.6	-6.0	4.4%	-5.6%	4.5%	-96.2%*
CC1(C)CC(=O)C2=C(C1)OC(=O)CC2c1cccc2ccccc12 (configuration not stated)	nt	4.6	nt	nt	nt	nt
Cc1ncc(-c2ccc(C)c(S(=O)(=O)Nc3cccc(Cl)c3C)c2)o1	nt	-3.4	nt	nt	nt	nt
O=C(/C=C/c1ccc2c(c1)OCO2)NC1CCSC1=O (configuration not stated)	nt	-6.5	nt	nt	nt	nt
Cc1ccc(N2C(=O)C3C4C=CC(C4)C3C2=O)cc1 (configuration not stated)	2.4	-0.9	1.8%	-8.4%	-12.7%	i
CCOC(=O)N1CCN(C(=O)CN(Cc2ccccc2)S(C)(=O)=O)CC1	4.1	0.2	3.4%	4.2%	9.1%	i
CSC1=C(C#N)C(CC(C)C)C2=C(CCCC2=O)N1 (configuration not stated)	2.1	-10.3	10.1%	-1.2%	-3.2%	-117.6%*
Cn1c(O)c(/C=C2\C=Nc3ccccc32)sc1=Nc1ccc(C(=O)O)cc1	1.5	-35.1*	5.5%	nt	-9.2%	i
CCOc1ccc2oc(=O)cc(CN3CCN(c4ccccc4)CC3)c2c1	nt	-30.2*!	15.3%	nt	nt	nt
COc1ccc(OC)c2sc(NC(=O)c3ccc(S(=O)(=O)N4CCOCC4)cc3)nc12	-0.4	2.1	0.2%	17.8µM*	9.7%	i
NC(=O)c1ccccc1NCC(=O)c1ccc(Cl)cc1	-2.0	-6.9	52.1µM*	?	-13.2%	i
O=C1ON=C(c2ccccc2)/C1=C/c1ccc(OS(=O)(=O)c2ccccc2)cc1	4.9	-38.6*	-8.3%	?	11.0%	i
O=C(Nc1nnc(CC(c2ccccc2)c2ccccc2)s1)c1ccco1	2.7	-3.7	-0.5%	-0.9%	2.7%	-112.5%*
CC(C)CN1CCn2c(nc3cc(C(=O)NC(C)C)ccc32)C1	nt	5.9	nt	nt	nt	nt
CCOc1cc2c(cc1CNC(=O)c1ccc(Cl)cc1Cl)OC(C)C2 (configuration not stated)	nt	2.5	nt	nt	nt	nt
Cc1ncc(-c2ccc(S(=O)(=O)Nc3cccc(Cl)c3C)cc2)o1	nt	-30.6*	nt	nt	nt	nt
CCN(CC)c1ccc(C=Nc2ccc(N(C)C)cc2)c(O)c1	?	28.3	21.9%	20µM*	?	i
COc1ccc(Nc2nc(N3CCN(c4ccc(F)cc4)CC3)nc3c2cnn3C)cc1	nt	2.2	nt	nt	nt	nt
SMILES	Menin MLL FP FL	LDHA inh	IDH1 R132H inh	Menin-MLL TR inh	MLL CXXC-DNA inh	pAkt inh
CC(NC(=O)/C(C#N)=C/c1cn[nH]c1-c1ccccc1)c1ccccc1 (configuration not stated)	0.0	-0.4	3.0%	8.1%	-6.7%	i
C#CCNC(=O)c1cc(-c2ccc3c(c2)OCCO3)nc2ccccc12	nt	-1.0	nt	nt	nt	nt
Cc1cc(C)c2oc(C(=O)Nc3ccccc3C)cc(=O)c2c1	nt	-3.2	nt	nt	nt	nt
CCn1nnc(NC(=O)c2ccc(C(C)(C)C)cc2)n1	-2.8	-4.8	10.6%	-17.2%	-1.3%	-108.2%*
N#Cc1ccccc1OCC(=O)NC(N)=O	1.5	-8.4	1.2%	nt	1.6%	-110.6%*
CC(=O)Nc1ccc(C2=NNC(=Nc3ccc(S(=O)(=O)N4CCOCC4)cc3)SC2)cc1	-0.5	-17.5	13.1µM*	nt	-18.9%	i
CC[N+]1(C)CC2CCC(C)(C1)C2(C)C (configuration not stated)	0.7	-30.5*!	1.1%	5.3%	-1.2%	i
CCN(CC)S(=O)(=O)c1ccc(N2CCCCC2)c(NC(=O)CC(C)C)c1	nt	12.0	nt	nt	nt	nt
Cc1[nH]nc2c1C(c1ccc(F)cc1)C(C#N)=C(N)O2 (configuration not stated)	-1.4	-7.5	4.4%	0.7%	-3.0%	i
COc1ccc2cc(C(=O)OC(C)C(N)=O)c(C)nc2c1 (configuration not stated)	nt	-31.9*	nt	nt	nt	nt
FC(F)Oc1ccc(C2CC(c3ccc(Br)cc3)n3nnnc3N2)cc1 (configuration not stated)	nt	9.9	nt	nt	nt	nt
COc1ccc(N/C=C/C(=O)c2ccc(Br)cc2)cc1Cl	nt	10.7	nt	nt	nt	nt
COc1ccc(/C=C(\C#N)c2nc3ccccc3[nH]2)cc1OC	nt	2.9	nt	nt	nt	nt
O=C1c2cccnc2C(O)N1Cc1ccc(F)cc1 (configuration not stated)	-1.4	-5.2	1.7%	-9.2%	-10.3%	-95.1%*
CN1CCN(/C=C/C(=O)C(F)(F)F)CC1	nt	-16.0	nt	nt	nt	nt
O=C1CCN(C(=O)Nc2cccc(Cl)c2)N1	-1.2	1.8	3.2%	18.0%	3.8%	-120.0%*
O=C(CCS(=O)(=O)c1ccc(Br)cc1)N1CCN(c2ccccc2)CC1	0.6	2.8	2.0%	-15.4%	-1.6%	i
c1ccc(-c2cc(-c3ccccc3)ncn2)cc1	nt	-5.1	1.3%	nt	nt	i
COc1ccc(-c2cc(=O)c3c(O)cc(O[C@@H]4OC(COC5OC(C)C(O)C(O)[C@@H]5O)C(O)C(O)C4O)cc3o2)cc1 (some centres not stated)	2.1	nt	nt	-20.9%	nt	nt
COCCN(C(=O)C1CCN(C(=O)c2ccccc2C)CC1)c1c(N)n(CC(C)C)c(=O)[nH]c1=O	nt	-47.4*	0.5%	nt	nt	i
CCN(CC)CCCN1C(=O)C(O)=C(C(=O)c2cc3ccccc3o2)C1c1ccccn1 (configuration not stated)	4.4	5.4	0.7%	-0.5%	17.1%	-94.6%*
Fc1ccc(F)c(C2=NNC(=Nc3ccccc3F)SC2)c1	nt	-1.9	?	?	4.2%	i
Fc1ccc(N=C2NN=C(c3cc(F)ccc3F)CS2)cc1	6.7	-0.2	11.2µM*	11.7%	-1.2%	i
O=C(CCSC1CCc2ccccc2NC1=O)Nc1ccc(CCO)cc1 (configuration not stated)	nt	-1.6	nt	nt	nt	nt
CCOc1ccc(NCc2cccn2-c2nnc(N3CCC(C(=O)NC4CC4)CC3)s2)cc1	nt	-0.6	nt	nt	nt	nt
O=C(/C=C/c1ccc(OCc2ccccc2)cc1)c1ccccc1	nt	7.6	nt	nt	nt	nt
O=C(O)c1cccc(-n2cccc2/C=N/O)c1	4.4	-1.1	0.1%	9.7%	6.6%	-109.2%*
O=C(Nc1cc(Cl)ccc1Cl)c1cc([N+](=O)[O-])cc(Br)c1O	nt	-53.6*	nt	nt	nt	nt

From PubChem
